Experimental findings from ChEMBL document CHEMBL3433997, “St. Jude Leishmania screening dataset” (2016) are described below.

The structures appear in SMILES notation.

The target in this test is Glucose transporter (Leishmania mexicana) (UniProt O61059). Kind of test: ST_JUDE_LEISH: Cytotoxicity at 2uM final concentration against transgenic Leishmania Mexicana promastigotes LmGT2 that are glucose transport deficient and complemented with the L. Mexicana glucose transporter 2. Activity is measured by DNA content using SYBR green in vitro. The test is classed as functional.
`OCCN1CCN(C2Cc3ccc(F)cc3Sc3ccc(Cl)cc32)CC1` (stereo not given): the inhibition came out at 0.59%.

For `CC(C)(CN)c1nc(-c2ccc(Br)c(O)c2)c(-c2ccncc2)[nH]1`, the inhibition is 2.58%.

Turning to `CCOC(=O)c1sc(C(C)Nc2ccccc2)nc1-c1ccccc1` (stereo not given), the inhibition is -1.6%.

Take `O=[N+]([O-])c1ccc(/C=N/Nc2cc(-c3ccccc3)nc3ccccc23)o1`: the inhibition stood at 5.71%.

Consider `COc1cc(NC(=O)c2sc(-c3ccc(Cl)cc3)cc2NC(=O)c2ccncc2)ccc1OCCN1CCCC1`, for which the inhibition stood at 0.97%.

Turning to `COc1cccc2sc(N3CCN(C(=O)c4ccc([N+](=O)[O-])o4)CC3)nc12`, the inhibition came to 4.81%.

Take `CN1CCN(Cc2ccc(-c3ccc4c(Nc5cc(O)c(Cl)cc5F)ccnc4c3)o2)CC1`: the inhibition is 4.5%.

As to `Cc1cc(N(C)C)nc(Nc2ccc(NC(=O)c3ccccc3F)cc2)n1`, the inhibition was 2.04%.

As to `Cc1c(Cc2ccc(C(C)C)cc2)cnc2nc(N)nc(N)c12`, the inhibition stood at 1.42%.

With `COc1ccc2ncc(F)c(CCN3C4CCC3CC(NCc3ccc5c(c3)OCCO5)C4)c2n1` (stereo not given), the inhibition is 79.2%.

Take `Cc1cc(OCC2CCCO2)c2cc(NC(=O)C(=O)Nc3ccc4nc(C)cc(OCC5CCCO5)c4c3)ccc2n1` (stereo not given): the inhibition is 3.37%.

As to `COc1c(C(=O)NC2CCN(Cc3ccccc3)C2)cnc2ccccc12` (stereo not given), the inhibition came to 8.95%.

For `O=C(c1ccc(-c2ccc(Cl)cc2)o1)N1CCc2cc3nccc(N4CCN5CCC[C@H]5C4)c3cc21`, the inhibition was found to be 0.64%.

Regarding `Nc1nc(N)c2cc(N(Cc3ccccc3)Cc3ccccc3)ccc2n1`, the inhibition is 10.8%.

For the compound `Cc1nc(-c2nc(NCc3ccccn3)ncc2-c2ccsc2)sc1C`, the inhibition is 5.82%.

Take `CCc1ccc(CN2CCCCC(NC(=O)c3cc(-c4ccccc4F)cs3)C2)cc1` (stereo not given): the inhibition is 1.12%.

As to `CC(C)c1ccc(OCC(O)CN(CCN2CCOCC2)C(=O)Nc2ccc(Br)cc2)cc1` (stereo not given), the inhibition stood at 9.58%.

For `CCN1CCN(CCCNc2c3ccc(Cl)cc3nc3ccc(O)cc23)CC1`, the inhibition came to 0.06%.

With `Fc1cc(Cl)ccc1Nc1ccnc2cc(-c3ccc(CN4CCSCC4)o3)ccc12`, the inhibition came to 8.14%.

`COc1ccccc1CCNc1nc(C)cc(N[C@@H](CC(C)C)C(=O)NCCc2ccccc2)n1`: the inhibition is 2.57%.

For `Cc1c(C)c2c(c(C)c1O)CC[C@@](C)(C(=O)N1CCC(CCN3CCC(c4c[nH]c5ccccc45)CC3)CC1)O2`, the inhibition was 4.66%.

On to `Nc1cc(-c2ccc3c(N)nccc3c2)ccc1Cl`, for which the inhibition was determined as 1.32%.

Take `Cc1cc(N(C)CCCN2CCCCC2)nc(Nc2ccc(Cl)cc2)n1`: the inhibition is 2.88%.

For `CC(C)CCNC(=N)Nc1ccc(OCCCCCOc2ccc(NC(=N)NCCC(C)C)cc2)cc1`, the inhibition is -1.73%.

`Cc1ccc(Cn2nc(N3CCNCC3)ccc2=O)cc1NC(=O)Nc1ccc(-c2ccccc2)cc1`: the inhibition was -1.04%.

For `COc1cccc(NC(=O)c2ccc(NCCCN3CCC(C)CC3)c([N+](=O)[O-])c2)c1`, the inhibition was 12.8%.

With `NC1=NC2(CCCC2)C(c2ccc(Cl)c(Cl)c2)C(N)=N1` (stereo not given), the inhibition turned out to be 4.7%.

`O=C(Nc1ccc(C(F)(F)F)cc1)c1cccc(S(=O)(=O)NC2CCN(Cc3ccccc3)C2)c1` (stereo not given): the inhibition stood at 3.95%.

Turning to `O=C(Nc1ccc(F)c(C(F)(F)F)c1)NC1CCN(CCCCCNC(=O)C2CC2c2ccc(Cl)c(Cl)c2)CC1` (stereo not given), the inhibition was determined as 4.44%.

Regarding `CCC(C)NCc1c(O)ccc2c(CNC(C)CC)c(O)ccc12` (stereo not given), the inhibition amounted to 2.13%.

`CC(C)CCn1c(Sc2ccc(C#N)c([N+](=O)[O-])c2)nnc1-c1ccc(N(C)C)cc1`: the inhibition is 0.35%.

For `CCc1cn2c3c(cc(C(=O)N[C@@H](Cc4cccc(Cl)c4)[C@H](O)CNC4CCOCC4)cc13)N(C)S(=O)(=O)CC2`, the inhibition was found to be 1.44%.

For `CCCCN1CCN(CC(O)CNC(=O)Nc2ccc(Cl)cc2)CC1` (stereo not given), the inhibition worked out at 1.81%.

For the compound `COc1cc(C(=O)NCc2nn(CCN3CCC(N4CCCC4)CC3)cc2-c2ccc(Cl)c(Cl)c2)cc(OC)c1OC`, the inhibition is 3.75%.

For the compound `COc1ccc(Nc2nc(N)c3cc(OC)c(OC)cc3n2)cc1OC`, the inhibition was determined as 5.87%.

`CS(=O)(=O)CCNCc1nc(-c2ccc3c(Nc4ccc(Oc5ccccn5)cc4)ccnc3c2)cs1`: the inhibition is 2.64%.

Take `Cc1cccc2nc(-c3cccc(-c4cccc(NC(=O)Nc5ccc(Cl)c(Cl)c5)c4)c3)[nH]c12`: the inhibition is -0.99%.

For the compound `CCN(CC)CCCNCc1ccc(-c2ccc(C(F)(F)F)cc2)cc1`, the inhibition is -0.45%.

Take `Cc1ccc(OCC2CCN(c3ncc(C(=O)NC4CC4)cc3Cl)CC2)cc1`: the inhibition was 0.52%.

For `CCOc1ccc2nc(C)cc(N/N=C/c3cccc([N+](=O)[O-])c3)c2c1`, the inhibition was -1.04%.

The term inhibition denotes the relative decrease from the control value, in per cent.
